Data from ChEMBL document CHEMBL1961873, “Compounds: GSK PKIS; Assays: Nanosyn kinase panel” (2012).
Values joined by “and” are separate entries in the source; they are usually repeats but may differ in a detail not shown here. Equal values may be shown once.

Assays:
[1] = target: Leukocyte tyrosine kinase receptor (Homo sapiens) (UniProt P29376); details: at 1 µM;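 further: each value is the mean inhibition of LTK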
[2] = target: Tyrosine-protein kinase Lyn (Homo sapiens) (UniProt P07948); details: at 0.1 µM
[3] = target: Tyrosine-protein kinase Lyn (Homo sapiens) (UniProt P07948); details: at 1 µM
[4] = target: Tyrosine-protein kinase Lyn (Homo sapiens) (UniProt P07948); details: at 0.1 µM; remark: listed apart in the source
[5] = target: Tyrosine-protein kinase Lyn (Homo sapiens) (UniProt P07948); details: at 1 µM; remark: listed apart in the source
[6] = target: T1, Tyrosine-protein kinase Mer (Homo sapiens) (UniProt Q12866); details: at 0.1 µM
T1 sequence (whole entry): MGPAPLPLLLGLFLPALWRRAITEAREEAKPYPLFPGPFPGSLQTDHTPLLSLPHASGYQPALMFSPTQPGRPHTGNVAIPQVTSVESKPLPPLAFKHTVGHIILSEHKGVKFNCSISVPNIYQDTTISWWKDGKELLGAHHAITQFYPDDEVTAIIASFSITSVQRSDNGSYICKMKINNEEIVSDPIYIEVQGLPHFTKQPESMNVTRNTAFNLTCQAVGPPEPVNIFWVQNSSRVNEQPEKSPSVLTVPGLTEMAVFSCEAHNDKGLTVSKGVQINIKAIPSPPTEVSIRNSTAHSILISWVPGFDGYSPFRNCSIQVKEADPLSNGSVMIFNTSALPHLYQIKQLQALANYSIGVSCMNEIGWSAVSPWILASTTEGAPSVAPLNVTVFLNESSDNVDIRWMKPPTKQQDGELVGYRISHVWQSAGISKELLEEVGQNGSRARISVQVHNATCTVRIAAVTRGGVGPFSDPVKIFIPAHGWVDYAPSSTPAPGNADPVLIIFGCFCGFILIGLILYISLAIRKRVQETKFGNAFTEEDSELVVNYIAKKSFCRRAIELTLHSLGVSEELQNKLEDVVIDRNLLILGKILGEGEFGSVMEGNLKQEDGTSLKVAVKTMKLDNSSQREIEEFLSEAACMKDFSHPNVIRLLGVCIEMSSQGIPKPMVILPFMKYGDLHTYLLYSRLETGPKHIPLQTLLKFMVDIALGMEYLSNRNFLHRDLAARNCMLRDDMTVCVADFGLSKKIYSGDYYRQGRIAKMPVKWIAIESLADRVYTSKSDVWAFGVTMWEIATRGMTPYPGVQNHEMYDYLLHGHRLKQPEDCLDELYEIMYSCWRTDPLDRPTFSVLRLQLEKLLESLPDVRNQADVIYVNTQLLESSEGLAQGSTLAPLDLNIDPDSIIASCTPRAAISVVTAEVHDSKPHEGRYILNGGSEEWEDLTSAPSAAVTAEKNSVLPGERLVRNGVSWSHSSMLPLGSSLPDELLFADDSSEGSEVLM

[7] = target: T1, Tyrosine-protein kinase Mer (Homo sapiens); details: at 1 µM
[8] = target: Hepatocyte growth factor receptor (Homo sapiens) (UniProt P08581); details: at 0.1 µM
[9] = target: Hepatocyte growth factor receptor (Homo sapiens) (UniProt P08581); details: at 1 µM
[10] = target: T2, Muscle, skeletal receptor tyrosine-protein kinase (Homo sapiens) (UniProt O15146); details: at 0.1 µM
T2 sequence (whole entry): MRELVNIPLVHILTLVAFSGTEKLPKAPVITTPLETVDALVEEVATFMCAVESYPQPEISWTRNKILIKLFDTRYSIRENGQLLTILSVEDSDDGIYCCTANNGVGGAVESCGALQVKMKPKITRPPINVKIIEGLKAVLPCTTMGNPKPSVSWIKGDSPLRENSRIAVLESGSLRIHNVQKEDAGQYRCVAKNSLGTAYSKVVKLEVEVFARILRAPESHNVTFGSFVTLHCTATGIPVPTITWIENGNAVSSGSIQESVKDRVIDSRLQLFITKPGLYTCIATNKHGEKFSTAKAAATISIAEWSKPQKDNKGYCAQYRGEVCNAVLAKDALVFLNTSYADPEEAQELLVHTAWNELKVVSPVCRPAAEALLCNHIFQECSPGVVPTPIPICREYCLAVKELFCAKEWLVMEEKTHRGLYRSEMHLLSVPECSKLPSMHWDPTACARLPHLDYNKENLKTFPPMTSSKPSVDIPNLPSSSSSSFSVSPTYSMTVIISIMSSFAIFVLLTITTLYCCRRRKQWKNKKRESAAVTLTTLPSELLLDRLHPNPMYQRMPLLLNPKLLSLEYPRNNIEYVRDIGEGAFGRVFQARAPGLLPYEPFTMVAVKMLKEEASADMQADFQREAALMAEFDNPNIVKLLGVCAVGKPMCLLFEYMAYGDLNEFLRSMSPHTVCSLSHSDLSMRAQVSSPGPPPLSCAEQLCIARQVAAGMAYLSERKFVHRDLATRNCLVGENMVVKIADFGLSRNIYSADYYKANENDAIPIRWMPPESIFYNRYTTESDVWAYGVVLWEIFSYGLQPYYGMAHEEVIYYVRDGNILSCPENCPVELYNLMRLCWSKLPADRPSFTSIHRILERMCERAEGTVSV

[11] = target: T2, Muscle, skeletal receptor tyrosine-protein kinase (Homo sapiens); details: at 1 µM
[12] = target: Platelet-derived growth factor receptor alpha (Homo sapiens) (UniProt P16234); details: at 0.1 µM
[13] = target: Platelet-derived growth factor receptor alpha (Homo sapiens) (UniProt P16234); details: at 1 µM
[14] = system: Platelet-derived growth factor receptor alpha (Homo sapiens), P16234 [D842V]; details: at 0.1 µM
[15] = system: Platelet-derived growth factor receptor alpha (Homo sapiens), P16234 [D842V]; details: at 1 µM
[16] = system: Platelet-derived growth factor receptor alpha (Homo sapiens), P16234 [T674I]; details: at 0.1 µM
[17] = system: Platelet-derived growth factor receptor alpha (Homo sapiens), P16234 [T674I]; details: at 1 µM
[18] = system: Platelet-derived growth factor receptor alpha (Homo sapiens), P16234 [V561D]; details: at 0.1 µM
[19] = system: Platelet-derived growth factor receptor alpha (Homo sapiens), P16234 [V561D]; details: at 1 µM
[20] = target: Platelet-derived growth factor receptor beta (Homo sapiens) (UniProt P09619); details: at 0.1 µM;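 further: reported value is the mean percent inhibition of the kinase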
Platelet-derived growth factor receptor beta (Homo sapiens), sequence (P09619 whole entry): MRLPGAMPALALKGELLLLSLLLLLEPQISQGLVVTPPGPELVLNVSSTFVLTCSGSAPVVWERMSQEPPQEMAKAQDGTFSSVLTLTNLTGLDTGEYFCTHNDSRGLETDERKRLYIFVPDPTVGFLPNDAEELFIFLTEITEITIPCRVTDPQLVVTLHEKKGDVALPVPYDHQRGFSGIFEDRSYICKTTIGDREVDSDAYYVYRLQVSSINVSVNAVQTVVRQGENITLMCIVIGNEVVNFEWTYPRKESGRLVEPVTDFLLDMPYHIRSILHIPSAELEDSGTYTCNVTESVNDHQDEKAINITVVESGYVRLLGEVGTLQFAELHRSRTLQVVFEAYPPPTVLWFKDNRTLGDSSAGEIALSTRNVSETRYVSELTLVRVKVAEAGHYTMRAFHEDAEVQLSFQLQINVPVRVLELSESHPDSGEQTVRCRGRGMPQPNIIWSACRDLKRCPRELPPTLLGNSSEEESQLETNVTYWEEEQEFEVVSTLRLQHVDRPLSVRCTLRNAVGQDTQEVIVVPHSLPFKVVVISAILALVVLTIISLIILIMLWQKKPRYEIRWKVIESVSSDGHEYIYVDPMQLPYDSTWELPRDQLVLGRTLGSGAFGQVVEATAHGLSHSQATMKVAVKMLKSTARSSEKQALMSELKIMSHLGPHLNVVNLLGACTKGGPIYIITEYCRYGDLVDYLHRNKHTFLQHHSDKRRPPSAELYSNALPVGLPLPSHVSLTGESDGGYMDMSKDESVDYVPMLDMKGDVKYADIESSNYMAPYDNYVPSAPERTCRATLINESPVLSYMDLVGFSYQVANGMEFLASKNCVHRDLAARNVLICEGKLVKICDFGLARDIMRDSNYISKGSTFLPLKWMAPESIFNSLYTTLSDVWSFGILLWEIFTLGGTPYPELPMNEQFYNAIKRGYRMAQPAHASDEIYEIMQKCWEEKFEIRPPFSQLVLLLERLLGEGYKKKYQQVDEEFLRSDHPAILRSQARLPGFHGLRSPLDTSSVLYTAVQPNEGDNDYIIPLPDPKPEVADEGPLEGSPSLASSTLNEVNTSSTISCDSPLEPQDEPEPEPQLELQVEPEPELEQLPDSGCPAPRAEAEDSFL

Platelet-derived growth factor receptor alpha (Homo sapiens), P16234 [D842V], sequence (P16234 whole entry D842V): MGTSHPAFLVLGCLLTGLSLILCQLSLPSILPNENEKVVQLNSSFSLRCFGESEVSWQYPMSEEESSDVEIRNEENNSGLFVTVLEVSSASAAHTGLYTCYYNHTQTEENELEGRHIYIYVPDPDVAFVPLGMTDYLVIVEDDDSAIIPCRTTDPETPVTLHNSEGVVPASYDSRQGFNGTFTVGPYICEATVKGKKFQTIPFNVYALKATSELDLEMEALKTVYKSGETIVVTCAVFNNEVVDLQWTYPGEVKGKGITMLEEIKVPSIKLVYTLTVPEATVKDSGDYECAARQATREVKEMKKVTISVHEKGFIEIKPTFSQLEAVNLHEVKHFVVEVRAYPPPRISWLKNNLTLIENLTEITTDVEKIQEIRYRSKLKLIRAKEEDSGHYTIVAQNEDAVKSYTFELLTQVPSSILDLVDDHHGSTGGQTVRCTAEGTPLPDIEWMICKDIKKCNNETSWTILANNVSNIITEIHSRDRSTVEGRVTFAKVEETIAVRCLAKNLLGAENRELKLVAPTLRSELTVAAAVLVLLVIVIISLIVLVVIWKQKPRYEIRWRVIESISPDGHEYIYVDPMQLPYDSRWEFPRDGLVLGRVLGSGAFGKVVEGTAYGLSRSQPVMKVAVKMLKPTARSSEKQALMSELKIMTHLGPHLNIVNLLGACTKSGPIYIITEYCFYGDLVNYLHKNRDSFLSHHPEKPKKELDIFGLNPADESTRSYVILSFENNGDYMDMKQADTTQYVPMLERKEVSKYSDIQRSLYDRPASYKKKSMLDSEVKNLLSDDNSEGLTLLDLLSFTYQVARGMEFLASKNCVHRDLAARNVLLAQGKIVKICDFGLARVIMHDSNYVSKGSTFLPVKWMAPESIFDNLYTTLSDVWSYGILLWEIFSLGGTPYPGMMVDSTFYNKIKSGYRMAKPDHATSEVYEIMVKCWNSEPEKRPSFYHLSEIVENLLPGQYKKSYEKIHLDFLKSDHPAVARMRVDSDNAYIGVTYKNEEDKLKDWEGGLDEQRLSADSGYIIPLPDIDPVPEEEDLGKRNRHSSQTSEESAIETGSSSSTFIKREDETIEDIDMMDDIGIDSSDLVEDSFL
Platelet-derived growth factor receptor alpha (Homo sapiens), P16234 [V561D], sequence (P16234 whole entry V561D): as the sequence (P16234 whole entry D842V) above, with V561D, V842D counted along it
Tyrosine-protein kinase Lyn (Homo sapiens), sequence (P07948 2-512 limits assumed): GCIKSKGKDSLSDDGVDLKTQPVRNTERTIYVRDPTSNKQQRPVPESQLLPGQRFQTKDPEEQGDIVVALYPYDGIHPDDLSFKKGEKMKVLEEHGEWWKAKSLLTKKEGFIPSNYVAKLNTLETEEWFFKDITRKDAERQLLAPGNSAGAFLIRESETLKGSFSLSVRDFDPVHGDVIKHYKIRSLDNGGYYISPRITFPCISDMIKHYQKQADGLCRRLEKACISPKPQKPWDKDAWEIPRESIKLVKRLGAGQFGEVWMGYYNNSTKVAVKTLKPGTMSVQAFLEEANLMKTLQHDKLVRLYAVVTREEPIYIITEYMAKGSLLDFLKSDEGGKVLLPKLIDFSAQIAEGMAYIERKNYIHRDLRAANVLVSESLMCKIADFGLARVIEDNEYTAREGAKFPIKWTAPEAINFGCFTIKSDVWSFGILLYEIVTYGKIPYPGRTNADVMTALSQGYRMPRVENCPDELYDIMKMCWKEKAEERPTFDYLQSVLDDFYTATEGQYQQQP
Platelet-derived growth factor receptor alpha (Homo sapiens), P16234 [T674I], sequence (P16234 whole entry T674I): as the sequence (P16234 whole entry D842V) above, with T674I, V842D counted along it

Compound | inhibition [1] | inhibition [2] | inhibition [3] | inhibition [4] | inhibition [5] | inhibition [6] | inhibition [7] | inhibition [8] | inhibition [9] | inhibition [10] | inhibition [11] | inhibition [12] | inhibition [13] | inhibition [14] | inhibition [15] | inhibition [16] | inhibition [17] | inhibition [18] | inhibition [19] | inhibition [20]
O=C(O[C@H]1CN[C@H](C#Cc2cc3ncnc(Nc4ccc5c(cnn5Cc5ccccc5)c4)c3s2)C1)N1CCOCC1 | -0.87% | 1.1% | 1.11% | 1.54% | 0.75% | 1.33% | 9.62% | 5.14% | 1.77% | 0.92% | -0.19% | 2.17% | 8.81% | 2.71% | 3.09% | -0.12% | 2.78% | 2.22% | 2.22% | 2.18%
CC(C)c1ccc(-c2cc(-c3c[nH]nc3-c3ccccn3)ccn2)cc1 | 2.43% | 1.49% | 1.48% | 0.81% | 1.31% | -0.12% | 3.22% | -1.81% | 3.3% | 5.54% | 6.85% | 10% | 19.8% | 5.82% | 34.2% | 4.22% | 3.25% | 5.56% | 20.6% | 3.19%
O=C(O[C@H]1CN[C@H](C#Cc2cc3ncnc(Nc4ccc(OCc5cccc(F)c5)c(Cl)c4)c3s2)C1)N1CCOCC1 | 5.96% | 5.44% | 6.48% | 2.24% | 4.85% | 2.6% | 5.1% | 4.9% | 7.49% | 1.77% | 2.35% | 7.9% | 14.3% | 2.95% | 4.82% | 8.66% | 9.57% | 8.32% | 3.92% | 1.59%
CNC(=O)c1ncccc1Nc1nc(Nc2cc3c(cc2OC)CCCN3C(=O)CN(C)C)nc2[nH]ccc12 | 94.4% | 3.52% | 4.53% | 2.33% | 3.27% | 0.94% | 4.5% | 6.6% | 10.1% | 5.51% | 16.7% | 10.7% | 20.6% | 3.17% | 7.19% | 5.75% | 6.87% | 3.32% | 9.94% | 7.26%
CCN1CCC(C(=O)Nc2n[nH]c3nnc(-c4cccc(F)c4F)cc23)CC1 | -0.29% | 0.08% | -1.05% | 1.1% | 0.66% | 0.64% | 2.84% | 4.13% | 2.58% | 1.86% | 4.59% | 0.87% | 3.69% | 1.64% | 2.59% | 2.94% | 7.18% | -0.48% | 0.89% | 3.08%
Nc1nonc1-c1nc2cnccc2n1C1CC1 | 2.71% and 2.44% | 3.73% and 1.56% | 4.88% and 4.63% | 2.39% and 0.71% | 4.2% and 2.36% | 3.41% and 1.34% | 6.46% and 2.52% | 6.7% and 2.47% | 7.09% and 3.3% | 4.75% and 1.45% | 8.16% and 1.56% | 15.3% and 5.54% | 18.8% and 15.6% | 4.39% and 4.32% | 16.4% and 18.7% | 6.49% and 5.23% | 20.2% and 20.4% | 4.47% and 2.61% | 14% and 12.1% | 10.2% and 2.99%
O=C1Nc2ccccc2/C1=C1\CCc2cc(O)ccc21 | 36.7% | 6.08% | 12% | 2.38% | 9.08% | 2.69% | 8.7% | 6.45% | 10.1% | 5.49% | 32.1% | 23% | 63.2% | 7.24% | 34.7% | 45.7% | 97.7% | 32.4% | 64.8% | 11.3%
COc1ccc(Nc2ncc(-c3ccccc3)o2)cc1OC | 2.24% | 7.52% | 37.3% | 5.1% | 32.9% | -0.52% | 5.18% | 2.78% | 1.69% | 2.37% | 19.2% | 25.9% | 68.6% | 5.83% | 28.4% | 42.2% | 94.4% | 48.8% | 77% | 25.5%
CN1CCN(Cc2ccc(-c3cc4ncnc(Nc5ccc(OCc6cccc(F)c6)c(Cl)c5)c4s3)o2)CC1 | 6.82% and 9.25% | 3.27% and 7.55% | 9.39% and 15.3% | 2.07% and 5.46% | 6.51% and 12% | 8.38% and 10.3% | 48.5% and 49.4% | 11.1% and 5.95% | 24.3% and 34.3% | 0.99% and 4.74% | 1.12% and 8.01% | 6.77% and 7.26% | 16.9% and 23.4% | 3.07% and 3.74% | 6.44% and 9.07% | 4.32% and 7.13% | 13.9% and 20% | 5.61% and 3.37% | 13.1% and 11.5% | 2.48% and 3.36%
CS(=O)(=O)CCNCc1ccc(-c2ccc3ncnc(Nc4ccc(OCc5ccccc5)cc4)c3c2)o1 | 4.57% | 4.79% | 9.83% | 4.55% | 8.36% | 7.16% | 43.7% | -0.6% | 4.43% | 2.69% | 1.04% | 4.6% | 10.4% | 3.6% | 3.61% | 3.14% | 4.61% | 5.39% | 7.8% | 3%
CS(=O)(=O)CCNCc1ccc(-c2ccc3ncnc(Nc4ccc(OCc5cccc(C(F)(F)F)c5)cc4)c3c2)o1 | 4.64% | 4.67% | 5.36% | -0.37% | 2.74% | 1.26% | 7.4% | 2.15% | 4.91% | 2.66% | 9.15% | 9.67% | 15.9% | 0.59% | 1.85% | 5.53% | 12.3% | 4.16% | 14.6% | 7.32%
N#Cc1ccc2c(-c3ccnc(NC4CC4)n3)c(-c3ccc(F)cc3)nn2c1 | -0.2% | -0.29% | 1.87% | -0.74% | 1.81% | 0.43% | 2.56% | 3.34% | 3.65% | 0.58% | -0.28% | 2.76% | 11.6% | -0.1% | 6.91% | 6.42% | 6.15% | 1.97% | 8.16% | 2.34%
O=C(Nc1n[nH]c2nnc(-c3cccnc3)cc12)C1CC1 | 0.15% | 0.94% | 1.49% | 1.05% | 1.61% | 1.05% | 1.8% | 3.88% | 0.68% | -0.19% | -0.99% | -0.04% | 5.88% | 2.16% | 2.26% | 1.36% | 6.43% | 1.61% | 3.69% | 1.07%
